An excerpt weighted towards active compounds, which were near 7.4% of everything screened.
FLuc modulator – firefly luciferase modulation, counter-screen for miR-21 project; purified FLuc, Km substrates, luminescence inhibition; P08659; 360,000 compounds, 6.9% hits; Potency, µM (series often up to 57.5 µM), inactives show top-dose activity change, negative = inhibition, most hits filed as inhibitors; AID 588342;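 also: plate controls were vehicle for no effect and reference inhibitor for full effect; nearly all actives have a fitted effect of over 55% in size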
Target sequence (P08659 whole entry, looked up): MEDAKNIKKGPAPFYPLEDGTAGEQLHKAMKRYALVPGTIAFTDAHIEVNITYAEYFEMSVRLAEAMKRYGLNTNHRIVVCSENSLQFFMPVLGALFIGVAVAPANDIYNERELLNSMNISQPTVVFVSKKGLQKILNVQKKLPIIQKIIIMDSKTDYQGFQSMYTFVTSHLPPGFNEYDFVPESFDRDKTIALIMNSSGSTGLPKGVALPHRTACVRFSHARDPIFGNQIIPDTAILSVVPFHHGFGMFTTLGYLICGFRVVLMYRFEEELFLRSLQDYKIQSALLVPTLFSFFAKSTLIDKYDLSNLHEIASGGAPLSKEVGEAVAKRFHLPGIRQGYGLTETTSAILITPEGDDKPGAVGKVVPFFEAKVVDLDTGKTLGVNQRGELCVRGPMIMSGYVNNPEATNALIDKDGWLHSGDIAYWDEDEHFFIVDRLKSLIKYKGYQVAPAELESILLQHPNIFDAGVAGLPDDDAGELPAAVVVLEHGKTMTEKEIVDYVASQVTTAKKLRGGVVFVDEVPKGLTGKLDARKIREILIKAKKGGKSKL
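Purified P. pyralis luciferase, 10 nM final, with Km-level 10 uM D-luciferin and 10 uM ATP in 50 mM Tris acetate pH 7.5, 10 mM Mg acetate, 0.01% Tween-20, 0.05% BSA; 6-point qHTS titration about 60 µM downward; luminescence read.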
NPC1 prom act – NPC1 promoter activation; Huh7 NPC1 promoter luciferase reporter, 24 h; Potency, µM (highest dose often 9.22 µM), inactives show at the top dose activation, most hits filed as activators; 320,000 compounds, 2.4% hits; AID 485313; also: % of control where 0% means no effect; nearly all actives have a fitted effect of over 60% in size
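Stable NPC1-promoter luciferase Huh7 line; cpd (DMSO) 24 h, 37 °C, 5% CO2; Amplite luciferase reagent 10 min RT; luminescence readout. qHTS format.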
SMN2 splice up – SMN2 splice variant enhancement; HEK293 SMN2-luciferase splicing reporter, luminescence, 30-36 h; Potency, µM (titrated, usually from 46.1 µM), for the others: at the highest dose activity change, positive = activation, actives largely listed as activators; 210,000 compounds, 2.8% hits; AID 1458; also: % of control where 0% means no effect; nearly all actives have a fitted effect of over 55% in size
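qHTS luciferase splicing reporter: luminescence rises when SMN2 exon 7 is included in transfected HEK293 cells. Compound exposure lasted 30-36 h at 37C, with 4.5 mM final sodium butyrate as control, followed by a ONE-Glo read.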
ELG1 genotox – induces genotoxicity in HEK293T cells with luciferase-tagged ELG1 | HEK293T ELG1-luciferase reporter, luminescence, 16 h | Potency, µM (doses to about 46 µM), for inactives: at the top dose activity change, positive = activation, actives largely listed as activators | 330,000 compounds, 1.3% hits; also: % of control where 0% means no effect; nearly all actives have a fitted effect of over 60% in size
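Genotoxic stress is detected as increased luminescence from luciferase-tagged ELG1 in HEK293T cells, measured with ONE-Glo after a 16 hr treatment at 37 °C.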
Rab9 prom act – activates the Rab9 promoter; Huh7 Rab9 promoter-luciferase reporter, luminescence, 24 h; Potency, µM (series often up to 9.22 µM), for inactives: at the highest dose activation, negative = inhibition, actives largely listed as activators; 320,000 compounds, 2.8% hits; also: % of control where 0% means no effect; nearly all actives have a fitted effect of over 60% in size
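Steps: seed 1500 Huh7 Rab9-luc cells per well, rest 2 h at 37 °C; add compound in DMSO; incubate 24 h; add luciferase reagent, 10 min ambient; read luminescence.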
KinaseGlo FLuc – Kinase-Glo luciferase inhibition (counter-screen); Q27757; 200,000 compounds, 0.28% hits; AID 1379; Potency, µM (series often up to 38.3 µM), inactives show at the top dose activity change, negative = inhibition, most hits filed as inhibitors; Kinase-Glo luciferase, ATP luminescence, 8 min; also: % is scaled to controls: 0 for no effect and ±100 for the full control effect; nearly all actives have a fitted effect of over 60% in size
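Substrate mix (final 50 mM imidazole pH 7.2, 50 mM KCl, 7 mM MgCl2, 10 uM ATP, 0.01% Tween 20, 0.05% BSA) plus pin-tool compound, then Kinase-Glo detection mix; 8 min ambient, luminescence read.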
* = called active by the depositor; [ ] = dose if it differs, or a comment. Calls follow the shape of the dose curve; as a rule, active = well fitted curve in the direction sought with a large enough effect; inconclusive = small, poorly fitted or top-dose-only effect, or another doubt; inactive = no such curve, though single readings can be large; an effect the other way counts as inactive or inconclusive. Potency is read from the fitted curve at half-maximal effect.

COc1ccc2c(c1)CC/C2=N\NC(=O)c1ccccc1 was read as FLuc modulator 12µM*, NPC1 prom act inconclusive, SMN2 splice up 15.8µM*, ELG1 genotox inconclusive, Rab9 prom act inconclusive and KinaseGlo FLuc -6.5%.
c1ccc(CCNc2ccccn2)nc1 was read as SMN2 splice up 1.1%[9.22 µM] and KinaseGlo FLuc -8.2%[7.66 µM].
`Cc1ccccc1CSc1nnc(C)n1N` gave FLuc modulator -2.0%, NPC1 prom act -1.3%, ELG1 genotox 2.6%, Rab9 prom act 7.5% and KinaseGlo FLuc 2.6%.
`CC(C)/C=N/NC(=O)c1cccc(N2CCCC2=O)c1` gave FLuc modulator -0.3%, NPC1 prom act -6.8%, SMN2 splice up 5.5%, ELG1 genotox 6.8%, Rab9 prom act -5.5% and KinaseGlo FLuc 1.7%.
Screening CCOc1ncccc1C(=O)OCC(=O)c1ccccc1Br returned FLuc modulator 13.5µM*, NPC1 prom act 1.4%, SMN2 splice up 17.1%, ELG1 genotox 3.7%, Rab9 prom act 0.0% and KinaseGlo FLuc -5.0%.
Screening COc1ccc(-c2coc3cc(O)ccc3c2=O)cc1O returned FLuc modulator 9.53µM*, NPC1 prom act inconclusive, ELG1 genotox 13µM* and Rab9 prom act inconclusive.
COC(=O)c1ccc(NC(=S)NC2CCc3ccccc32)cc1 (centres undefined) was read as FLuc modulator 6.1%, NPC1 prom act -7.6%, ELG1 genotox -3.4%, Rab9 prom act -1.8% and KinaseGlo FLuc -0.5%.
For O=C(COc1ccccc1-c1ccccc1)NCc1cccc(Cl)c1 the results were FLuc modulator -0.3%, NPC1 prom act -3.1%, ELG1 genotox -1.8% and Rab9 prom act -4.0%.
For Cc1c(C(=O)N/N=C/c2ccc(Cl)cc2)[nH]c2ccc(Cl)cc12 the results were FLuc modulator -13.3%, NPC1 prom act -17.6%, SMN2 splice up inconclusive, ELG1 genotox 2.6%, Rab9 prom act -19.4% and KinaseGlo FLuc -2.0%.
For CCOc1ccc2oc(C(=O)Nc3cc(C)ccn3)c(C)c2c1 the results were FLuc modulator 0.338µM*, NPC1 prom act 0.631µM*, ELG1 genotox inconclusive and Rab9 prom act 0.501µM*.
`O=C(CC1(O)C(=O)Nc2ccccc21)c1ccccc1O` (centres undefined) gave FLuc modulator -1.3%, NPC1 prom act -4.0%, SMN2 splice up 10.6%, ELG1 genotox 1.7%, Rab9 prom act 9.9% and KinaseGlo FLuc 5.0%.
Screening C[C@]12c3[nH]c4ccccc4c3CCN1C(=O)C(CC(=O)NCCN1CCOCC1)C[C@@H]2C(=O)N1CCCCC1 (some centres undefined) returned ELG1 genotox 4.1%.
`CCc1ccccc1NC(=O)Nc1c[nH]c(=O)[nH]c1=O` gave FLuc modulator -0.6%.
`Cc1ccc(-n2c(C)cc(C(=O)COc3c(CO)cc(F)cc3CO)c2C)cc1C` gave FLuc modulator 23.9µM*, NPC1 prom act 0.1%, SMN2 splice up -51.8%, ELG1 genotox -4.6%, Rab9 prom act -1.1% and KinaseGlo FLuc -3.6%.
For COc1cccc(-c2nn(-c3ccc(C)cc3)cc2C(=O)N(C)CC(=O)Nc2cccc(F)c2)c1 the results were FLuc modulator 8.49µM*, NPC1 prom act -3.3%, ELG1 genotox -12.9% and Rab9 prom act -6.9%.
For COc1cc(/C=N/NC(=O)c2ccc(CSc3nc4ccccc4[nH]3)cc2)cc(OC)c1OC the results were FLuc modulator inconclusive, NPC1 prom act 0.8%, SMN2 splice up inconclusive, ELG1 genotox -18.5%, Rab9 prom act 0.9% and KinaseGlo FLuc -0.9%.
For Cc1cc(C(=O)COC(=O)CCC(=O)c2ccc3c(c2)OCCO3)c(C)n1Cc1ccco1 the results were FLuc modulator 8.49µM*, NPC1 prom act 8.8%, SMN2 splice up 7.8%, ELG1 genotox inconclusive, Rab9 prom act 11.9% and KinaseGlo FLuc -2.3%.
`CCOC(=O)Cc1csc(NC(=O)c2cc3c(s2)CCCC3)n1` gave FLuc modulator 1.35µM*, NPC1 prom act 1.41µM*, SMN2 splice up -1.5%, ELG1 genotox inconclusive, Rab9 prom act 0.562µM* and KinaseGlo FLuc 6.6%.
`Cc1nc(Cl)sc1C(=O)Nc1ccccc1Cl` gave FLuc modulator -15.7%, NPC1 prom act -0.4%, ELG1 genotox 3.0% and Rab9 prom act -0.9%.
CCOc1ccc2nc(NC(=O)CSc3ccc(Cl)cc3)sc2c1 was read as FLuc modulator inconclusive, NPC1 prom act 2.1%, SMN2 splice up 7.6%, ELG1 genotox 25.2%, Rab9 prom act 2.0% and KinaseGlo FLuc 1.4%.
`CCc1cc(C(=O)NCC(C)(C)N2CCOCC2)sc1C` gave FLuc modulator 2.9%, NPC1 prom act 0.3%, ELG1 genotox 0.4% and Rab9 prom act -3.0%.
CCOc1ccc(S(=O)(=O)N2CCN(Cc3nc4ccc(C)cc4o3)CC2)cc1 was read as FLuc modulator -13.1%.
For Cc1cccc(/C=C\c2nc3ccccc3c(=O)[nH]2)c1 the results were FLuc modulator 0.849µM*, NPC1 prom act inconclusive, SMN2 splice up 2.82µM*, ELG1 genotox 10.3µM*, Rab9 prom act inconclusive and KinaseGlo FLuc inconclusive.
O=C(Nc1ccccc1F)N1CCc2ccccc2C1 was read as FLuc modulator 15.1µM*, NPC1 prom act 1.26µM*, ELG1 genotox 18.3µM* and Rab9 prom act 2.82µM*.
For CCc1ccc(NC(=O)C(=O)c2cn(CC(=O)N3CCCCC3)c3ccccc23)cc1 the results were FLuc modulator 9.53µM*, NPC1 prom act 0.2%, SMN2 splice up 3.0%, ELG1 genotox -1.8%, Rab9 prom act -2.4% and KinaseGlo FLuc 0.9%.
For O=C(Nc1ccc2nc3n(c(=O)c2c1)CCCCC3)c1ccccn1 the results were FLuc modulator 7.57µM*, NPC1 prom act 1.58µM*, SMN2 splice up 3.16µM*, ELG1 genotox inconclusive, Rab9 prom act 1.12µM* and KinaseGlo FLuc -9.4%.
Screening COc1ccc(-c2nsc3c(N4CCN(S(=O)(=O)c5ccccc5F)CC4)ncnc23)cc1 returned FLuc modulator -14.5%, NPC1 prom act 1.2%, SMN2 splice up -13.4%, ELG1 genotox 1.8%, Rab9 prom act 0.7% and KinaseGlo FLuc -0.2%.
For CC1=C(C)CC(C(=O)NCC(=O)c2ccccc2)C(C(=O)O)C1 (centres undefined) the results were FLuc modulator 15.1µM*, NPC1 prom act 3.8%, SMN2 splice up 17.2%, ELG1 genotox 16.4µM*, Rab9 prom act 21.6% and KinaseGlo FLuc -3.5%.
